Screens deposited in PubChem BioAssay by several laboratories.
Shown are actives, neighbours in structure and some others; about 3.1% of the full set was active somewhere.
MEKK2wt PB1 HTS = raises or lowers MEK5 binding to wildtype human MEKK2 PB1 domain. Q9Y2U5. bead flow cytometry, Alexa488-MEK5 binding to MEKK2 WT; actives lie on both sides. binding response (% of control), % at 10 µM. 290,000 tested, 1.1% active; in the data active = binding response below about 67% or above about 130%; inconclusive = no clear call, values can overlap the other calls; inactive = in between
PREPL inh = inhibits the human prolyl oligopeptidase-like enzyme; Q4J6C6; recombinant PREPL, fluorescence polarization activity-based probe; inhibition, % at 5.96 µM; 320,000 tested, 0.68% active; in the data active = inhibition above about 43%
MEKK2 mut-MEK5 = signal of MEK5 binding to mutant human MEKK2 PB1 domain; bead flow cytometry, Alexa488-MEK5 binding to MEKK2 mutant; percent response, % at 10 µM; 290,000 tested, 0.35% active; AID 1530; in the data active = percent response above about 24%, passing the limit was not always enough
MEKK3 PB1 HTS = raises or lowers MEK5 binding to the human MEKK3 PB1 domain. Q99759. 290,000 tested, 1.4% active. AID 1529. binding response (% of control), % at 10 µM. bead-based flow cytometry, Alexa488-MEK5 binding to MEKK3; actives lie on both sides; 0 = blocked by unlabeled MEK5, 100 = vehicle;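 active = binding response more than 3 SD above or below the average of its plate-row segment, actives on both sides; inconclusive = wells at one plate position flagged as instrument error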;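 also: Alexa488 bead fluorescence after subtracting the streptavidin-only scavenger bead signal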
Target sequence (Q99759 whole entry, looked up, the tested form may be a part): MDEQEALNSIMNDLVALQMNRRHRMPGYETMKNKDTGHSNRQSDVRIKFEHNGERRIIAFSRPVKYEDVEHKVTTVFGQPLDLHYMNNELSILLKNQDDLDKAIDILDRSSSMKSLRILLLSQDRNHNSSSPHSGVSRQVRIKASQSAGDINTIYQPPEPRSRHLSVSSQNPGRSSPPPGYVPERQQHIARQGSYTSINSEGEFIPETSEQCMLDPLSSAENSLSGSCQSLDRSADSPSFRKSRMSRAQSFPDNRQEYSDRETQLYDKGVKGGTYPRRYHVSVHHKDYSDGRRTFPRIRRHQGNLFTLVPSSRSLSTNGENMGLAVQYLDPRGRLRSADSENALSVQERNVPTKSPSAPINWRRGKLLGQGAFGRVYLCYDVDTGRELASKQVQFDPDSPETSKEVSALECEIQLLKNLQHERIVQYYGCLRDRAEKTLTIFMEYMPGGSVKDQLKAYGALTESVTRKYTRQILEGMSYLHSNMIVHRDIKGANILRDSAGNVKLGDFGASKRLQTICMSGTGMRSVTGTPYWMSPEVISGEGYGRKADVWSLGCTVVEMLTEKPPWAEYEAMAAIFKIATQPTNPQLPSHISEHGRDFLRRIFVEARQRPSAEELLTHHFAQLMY
ATG4B inh = ATG4B (human) cysteine protease inhibition; Q9Y4P1; ATG4B cleavage of LC3-PLA2, NBD-HPC fluorescence, 1 h; inhibition, % at 8.33 µM; 340,000 tested, 0.51% active; AID 504462; in the data active = inhibition above about 40%
UBC13 inh = blocks human UBC13 polyubiquitin chain formation | P61088 | inhibition, % at 20 µM | AID 485273 | TR-FRET | 330,000 tested, 0.47% active; in the data active = inhibition above about 45%, passing the limit was not always enough; inconclusive = no clear call, values can overlap the other calls
Hits are given with their value; . = inactive; ? = inconclusive; / = no result shown; [ ] = another dose, or the depositor's remark.

SMILES	MEKK2wt PB1 HTS	PREPL inh	MEKK2 mut-MEK5	MEKK3 PB1 HTS	ATG4B inh	UBC13 inh
O=C(c1ccc(O)c(Cl)c1)N1CCN(S(=O)(=O)c2ccccc2)CC1	.	.	.	.	.	.
CCN(CC1CCCN(CCc2cccc(F)c2)C1)C(=O)c1cc2ccccc2o1 (stereo unspecified)	.	.	.	.	.	.
c1ccc(-c2nnc(-c3ccccn3)nc2NC2CCCCC2)cc1	.	86.1	.	.	.	.
C/C(=N\Nc1ccc(C)c(Cl)c1)c1cccnc1	.	.	.	.	.	.
CN1CCN(c2ccc(NC(=S)NC(=O)c3cccc4c(Br)cccc34)cc2)CC1	173	.	.	.	.	.
COc1ccc(NC(=S)NCCSc2ccc(C)cc2)c(OC)c1	.	.	.	.	.	.
COc1ccc(Nc2cc(C)nc3ccc(OC)cc23)cc1	.	.	.	.	.	.
CCOCCCNc1nc2c(C)cccn2c(=O)c1/C=C1\SC(=S)N(C(C)CC)C1=O (stereo unspecified)	/	.	127	28[inhibitor]	.	.
O=C(NC1CCC(O)CC1)c1cccnc1Sc1ccccc1Cl (stereo unspecified)	.	.	.	.	.	.
COc1ccc(NC(C)=O)cc1S(=O)(=O)NC(C)c1ccc(-n2ccnc2)cc1 (stereo unspecified)	/	.	/	/	.	.
COc1cc2ccccc2cc1C(=O)N(CCN(C)C)c1nc2ccc(C)cc2s1	135.0	.	.	.	.	.
CC1CCCCC12NC(=O)N(CC(=O)Nc1cccc(S(=O)(=O)N3CCCCC3)c1)C2=O (stereo unspecified)	/	.	/	/	.	.
Cn1cnc([N+](=O)[O-])c1Sc1nc(N)nc2c1ncn2Cc1ccccc1	/	/	/	/	.	/
CC[N+]1=C(C)C(C)(C)c2cc(C)ccc21	.	.	.	.	.	.
O=C(C1CCN(S(=O)(=O)c2ccc(Br)s2)CC1)N1CCc2ccccc21	.	.	.	.	41	.
CC(=O)OC[C@]12CC[C@H]3[C@@](C)(CC[C@H]4C(C)(C)CCC[C@]34C)[C@@H]1C[C@H](C1=CC(=O)O[C@@H]1OC(C)=O)O2	/	.	/	/	/	.
Nc1ncnc2oc(-c3ccco3)c(-c3ccco3)c12	.	.	.	.	.	61
O=S(=O)(c1ccccc1)N1CCN(C(=S)Nc2ccccc2)CC1	.	/	.	.	.	.
CCCCC(=O)NC(=S)Nc1nnn(CCC)n1	.	.	.	43[inhibitor]	.	.
COC(=O)C/C=N/N=C1/NC(=O)/C(=C/C(=O)O)S1	1.0	.	.	.	.	.
COc1cc2c(cc1NC(=S)Nc1cccc3ccccc13)oc1ccccc12	.	.	.	.	.	.
CN(CC1CCCN(CCc2cccc(C(F)(F)F)c2)C1)C(=O)c1cc2ccccc2o1 (stereo unspecified)	.	/	24	.	.	.
Cc1cccc(CN2C(=O)/C(=C\c3ccc(C(=O)NCCCN4CCN(C)CC4)cc3)Oc3ccccc32)c1	162.0	.	36.0	.	/	67.8
Cc1ccc(S(=O)(=O)N2CCOCC2)cc1C(=O)NCC1CCCCC1	/	.	/	/	.	.
Cc1ccc2c(c1)C1CCCC3C1N2CC(=O)N3Cc1ccccc1 (stereo unspecified)	18	.	.	.	/	.
SMILES	MEKK2wt PB1 HTS	PREPL inh	MEKK2 mut-MEK5	MEKK3 PB1 HTS	ATG4B inh	UBC13 inh
COC(=O)c1cc(-c2ccc(OC)cc2)n[nH]1	.	.	.	.	.	.
O=[N+]([O-])c1ccc(N/N=C/c2ccc[nH]2)cc1	-1.0	.	.	.	.	/
O=C(NCCCN1CCCCCC1)c1cc2c(=O)oc3ccccc3c2s1	136	.	.	.	.	.
CCOC(=O)C(NC(=O)CC(C)C)(Nc1sc(C)c(CC)c1C#N)C(F)(F)F (stereo unspecified)	.	.	.	.	.	.
C#CCOCCOCCOCCNc1nc(N2CCN(C(=O)[C@H](CCCCN)n3cc(C(N)COC(=O)C(F)(F)F)nn3)CC2)nc(N2CCN(C(=O)[C@H](CCCCN)n3cc(C(N)CC(C)C)nn3)CC2)n1 (stereo partly specified)	150.0	/	.	.	/	/
Cc1cc(NS(=O)(=O)c2ccc(Nc3nc(-c4sc(C)nc4C)cs3)cc2)no1	-2.0[inhibitor]	/	.	-1.0[inhibitor]	/	/
Cc1c(Cl)cccc1NC(=O)C1COc2ccccc2O1 (stereo unspecified)	.	.	.	.	.	.
